From ChEMBL document CHEMBL2218924, “A broad activity screen in support of a chemogenomic map for kinase signalling research and drug discovery” (Biochem J, 2013)

Assays:
[1] = target: T1, Protein kinase C epsilon type (Homo sapiens) (UniProt Q02156); conditions: at 1 µM
T1 sequence (whole entry): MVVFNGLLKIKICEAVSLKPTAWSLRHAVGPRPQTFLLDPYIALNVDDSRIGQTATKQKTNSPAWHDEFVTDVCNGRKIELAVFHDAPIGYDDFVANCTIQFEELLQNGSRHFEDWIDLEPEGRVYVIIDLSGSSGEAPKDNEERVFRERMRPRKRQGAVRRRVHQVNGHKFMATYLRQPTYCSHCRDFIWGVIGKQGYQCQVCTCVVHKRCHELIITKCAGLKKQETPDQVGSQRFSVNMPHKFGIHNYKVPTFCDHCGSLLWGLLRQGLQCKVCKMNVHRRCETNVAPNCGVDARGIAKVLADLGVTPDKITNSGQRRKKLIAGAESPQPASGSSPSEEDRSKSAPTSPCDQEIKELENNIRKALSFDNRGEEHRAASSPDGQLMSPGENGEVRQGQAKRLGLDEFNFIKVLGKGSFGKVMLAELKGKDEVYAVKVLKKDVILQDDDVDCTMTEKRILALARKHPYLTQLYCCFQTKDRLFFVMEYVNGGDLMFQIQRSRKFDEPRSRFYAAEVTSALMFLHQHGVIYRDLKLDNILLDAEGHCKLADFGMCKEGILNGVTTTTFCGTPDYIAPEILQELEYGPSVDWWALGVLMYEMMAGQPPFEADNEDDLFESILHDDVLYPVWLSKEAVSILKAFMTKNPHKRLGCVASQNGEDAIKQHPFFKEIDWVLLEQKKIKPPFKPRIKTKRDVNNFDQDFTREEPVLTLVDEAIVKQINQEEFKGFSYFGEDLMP

[2] = target: T1, Protein kinase C epsilon type (Homo sapiens); conditions: at 10 µM

Structure (SMILES)	residual activity [1]	residual activity [2]
CC#CC(=O)Nc1cc2c(Nc3ccc(F)c(Cl)c3)ncnc2cn1	90%	94%
Nc1cccc(-c2cc3c(Oc4cccc(O)c4)ncnc3[nH]2)c1	120%	98%
c1ccc2c(-c3ccncc3)c[nH]c2c1	73%	55%
O=C1Nc2cc(Br)ccc2/C1=C1/Nc2ccccc2/C1=N\O	107%	91%
COc1cc2ncnc(N3CCN(C(=O)Nc4ccc(Oc5ccccc5)cc4)CC3)c2cc1OC	96%	90%
CC(C)n1cnc2/c(=N/c3cccc(Cl)c3)nc(NCCO)[nH]c21	75%	92%
Nc1ccc2ncnc(NCCc3ccc(Oc4ccccc4)cc3)c2c1	119%	126%
Cc1cncc2cccc(S(=O)(=O)N3CCCN(C(=O)CN)C[C@H]3C)c12	58%	23%
O=C1NC(=O)/C(=C\c2ccc3nccnc3c2)S1	105%	95%
N#C/C(=C(\N)Sc1ccc(N)cc1)c1ccccc1C(F)(F)F	100%	106%
COc1ccc(C(=O)Nc2sc3c(c2C(N)=O)CCCC3)cc1OC	89%	96%
Cc1cc2ncc(-c3ccccc3)nc2cc1C		100%
COc1cccc(-c2cc(=O)c3ccccc3o2)c1N	106%	100%
O=C1c2ccccc2-[n+]2ccc3c([nH]c4ccccc43)c21	93%	94%
O=C1NC(=O)/C(=C/c2ccc3c(c2)OC(F)(F)O3)S1	106%	99%
CCOc1cc2ncnc(Nc3cccc(Br)c3)c2cc1OCC	84%	100%
O=C1NC(=O)c2cc(Nc3ccc(F)cc3)c(Nc3ccc(F)cc3)cc21	67%	73%

Structure (SMILES)	residual activity [1]	residual activity [2]
O=Nc1c(-c2c(O)[nH]c3ccccc23)[nH]c2ccccc12	106%	91%
Cn1nc2c3c(cccc31)C(=O)c1ccccc1-2	106%	98%
O=C(O)c1ccc2c3c1cccc3c(=O)n1c3ccccc3nc21	112%	109%
CC[n+]1c(/C=C/N(C)c2ccccc2)n(-c2ccccc2)c2ccc(-c3nc4ccccc4s3)cc21	101%	107%
Cc1ccc(S(=O)(=O)/C=C/C#N)cc1	101%	92%
CCN(CC)C(=O)c1ccc(Nc2nc(OCC3CCCCC3)c3nc[nH]c3n2)cc1	80%	69%
Oc1c2ccccc2c2c3c(cccc13)N=N2	101%	84%
O=C1Nc2ccccc2/C1=C1/Nc2ccccc2/C1=N\OCCC(O)CO (stereo not given)	95%	82%
Cc1nc2cc3nc(-c4cccs4)cnc3cc2n1C	104%	89%
O=[N+]([O-])c1ccc(-c2nc(-c3ccc(F)cc3)c(-c3ccncc3)[nH]2)cc1	106%	99%
c1ccc(-c2n[nH]c3c2oc2ccccc23)cc1	97%	88%
Oc1n[nH]c2nnc(-c3c(-c4ccccc4)nn4ccccc34)cc12	97%	98%
CNc1cc2c(Nc3cccc(Br)c3)ncnc2cn1	96%	99%
O=C(Nc1cccc(Nc2nccc(Nc3cccc(C(F)(F)F)c3)n2)c1)C1CC1	95%	80%
Cc1nc(-c2ccccc2)c(-c2ccncc2)o1	108%	108%
O=C1NC(=O)c2c1c1c3ccccc3[nH]c1c1[nH]c3cc(Br)ccc3c21	94%	102%
